As a reminder, the inhibition is the change of the read-out against control, counted positive when it falls.

Here are results for 23 compounds from PubChem BioAssay AID602193 (The Scripps Research Institute Molecular Screening Center, 2012).

In all, about 1,600 compounds went through this assay and about 410 (26%) were called active. These entries were drawn from the full list. Values without a mark were called inactive.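 How the source made its calls: active means mean inhibition over triplicates above the low-control well mean plus 3 SD, set per campaign (cut at about 13% in these data); inactive means the rest.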

The nature of this test: forskolin-stimulated cAMP inhibition in U2OS – cell-based, TR-FRET, triplicate, counter-screen for MC4R biased antagonist project (AID 602193).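 Further: signal is single emission at 671 nm which falls as cellular cAMP rises; 0% = forskolin-stimulated wells and 100% = buffer without forskolin.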 Conditions: parental U2OS, LANCE TR-FRET, at 6.5 µM, stronger effect = higher value. In general terms: In TR-FRET formats the signal depends on donor and acceptor labels being close together.
As for `COc1ccccc1N(CC(=O)N/N=C(\C)c1ccccc1O)S(=O)(=O)c1ccc(C)cc1`, the inhibition is 5.78%. Turning to `COc1ccc(CCNC(=O)c2cnc(Cl)c(Cl)c2)cc1`, the inhibition was 13.7% (active). Take `N#Cc1c(-c2cccs2)nc(SCC(=O)c2ccc(Br)cc2)[nH]c1=O`: the inhibition was 12.9%. For the compound `COc1ccc2oc(N)c(C=O)c(=O)c2c1`, the inhibition was -1.23%. For `Cc1ccc(Sc2ccc(NC(=O)c3ccc(F)cc3)cc2C#N)cc1`, the inhibition was 5.25%. Consider `CCOC(=O)c1c(-c2ccccc2)oc2cc(Br)c(O)c(C=O)c12`, for which the inhibition was 30.2% (active). Take `COc1ccc2sc(-c3ccc(S(C)(=O)=O)cc3)c(-c3ccc(C(N)=O)cc3)c2c1`: the inhibition was 6.51%. The same measure for `Cc1ccc(CSc2nnc(-c3cnccn3)n2C)cc1`: -1.1%; for `CCOc1ccc(Nc2nc(Cl)nc(N3CCN(c4ccc(OC)cc4)CC3)n2)cc1`: 11.2%; for `Cc1ccc(OCC(=O)Nc2ccc(NC(=O)c3cccs3)cc2)c(C)c1`: -2.94%.

On to `CC(C)Oc1ccc(/C=C(\NC(=O)/C=C/c2ccco2)C(=O)NCCc2nc3ccccc3[nH]2)cc1`, for which the inhibition is 2.02%. The same measure for `COc1ccc(Cl)cc1-c1cc(C(=O)Nc2cc(OC)c(OC)c(OC)c2)[nH]n1`: -12.1%. The same measure for `CCN(CC(=O)NCCCN1CCOCC1)S(=O)(=O)c1cc(Cl)ccc1Cl`: -1.05%. `COc1ccc(-c2nc3n(c(=O)c2C#N)CCS3)c(OC)c1`: the inhibition was -2.32%. The same measure for `CC(C)(C)OC(=O)N1CCC(NC(=O)c2[nH]cnc2C(=O)N[C@@H](Cc2ccccc2)C(=O)OCc2ccccc2)CC1`: 16.5% (active); for `COc1ccc(Oc2c(Cl)cnn(-c3ccccc3)c2=O)cc1`: 38.1% (active). The figure for `CCCCOC(=O)CNc1nnc(SCC(=O)OCC)[nH]c1=O` is 34.4% (active). For the compound `O=C(NCC1CCN(Cc2ccccc2Cl)CC1)Nc1cccc(Cl)c1`, the inhibition was -1.82%. Regarding `O=C(O)CCn1cc(/C=C/C(=O)c2ccc(Cl)cc2)c(-c2cccc(Br)c2)n1`, the inhibition was -0.6%. On to `COc1ccc(C(C[N+](=O)[O-])n2nc(C)cc2C)cc1` (stereo not drawn), for which the inhibition is 16.1% (active). In the case of `O=C(c1ccc2c(c1)N(Cc1ccc(F)cc1)C(=O)c1ccccc1S2(=O)=O)N1CCN(c2ccccn2)CC1`, the inhibition was 1.79%. Turning to `O=C(Nc1nnc(Cc2ccc(Cl)cc2)s1)c1cccnc1`, the inhibition was -0.09%. For the compound `COCCCNC(=O)/C(C#N)=C/c1c(N2CCCCCC2)nc2ccccn2c1=O`, the inhibition is 9.32%.
